Hits are enriched below; roughly 14% of the tested compounds scored in any of these assays.
Pf growth 96h = P. falciparum growth inhibition at 96 hour, primary screen for plastid delayed-death inhibitors; P. falciparum luciferase reporter growth, 96 h; Potency, µM (highest dose often 28.7 µM), for the others: top-dose activity change, negative = inhibition, actives largely listed as inhibitors; 320,000 tested, 6.9% active; AID 504834; further: potency means the concentration at half of the fitted maximal effect
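P. falciparum expressing integrated firefly luciferase, in erythrocytes at 2% hematocrit, 0.05% parasitemia, incubated with compounds 96 h at 37 C, 5% CO2. Growth inhibition read as loss of luminescence; two-generation exposure targets delayed-death apicoplast inhibitors.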
Lassa entry inh = blocks Lassa virus binding to or entry into cells; AID 540256; Lassa virus pseudotype entry inhibition, cell reporter; Potency, µM (doses to about 37.9 µM), for the others: top-dose activity change, negative = inhibition, usual class: inhibitors; 300,000 tested, 1.2% active; calls by dose curve; tested in HEK293 cells; further: potency means the concentration at half of the fitted maximal effect; nearly all actives have a fitted effect of over 50% in size
Pf growth 48h = inhibits P. falciparum growth in the first generation, 48 h; P. falciparum luciferase growth in erythrocytes, 48 h; Potency, µM (highest dose often 28.7 µM), for inactives: top-dose activity change, negative = inhibition, actives largely listed as inhibitors; 310,000 tested, 5.9% active; further: potency means the concentration at half of the fitted maximal effect
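Cell-based growth assay: transgenic P. falciparum expressing firefly luciferase, cultured in red cells within RPMI 1640 containing 0.5% w/v Albumax, 24 mM bicarbonate and gentamycin. A drop in luciferase activity indicates inhibition.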
HCMV inh = inhibitors of human cytomegalovirus | 410,000 tested, 4.5% active | AID 1259415 | activity change, negative = inhibition, % at 57.5 µM | HFF cells, HCMV-luciferase reporter, 72 h; stronger effect = lower value; in the data active means activity change below about -60%; inconclusive means no clear call, values can overlap the other calls; inactive means above about -39%
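Two-dose cell screen: HFF monolayers treated with compounds and infected with luciferase-expressing HCMV at 1 PFU/cell, 72 h at 37C, then lysed for luciferase measurement.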
MARV entry inh = Marburg virus entry inhibition. 300,000 tested, 1.8% active. Potency, µM (highest dose often 37.8 µM), for inactives: at the top dose activity change, negative = inhibition, actives largely listed as inhibitors. Marburg virus pseudotyped entry inhibition, cell reporter. AID 540276; calls by dose curve; tested in HEK293 cells; further: potency means the concentration at half of the fitted maximal effect
HCV inhibitor = HCV inhibition. Huh7.5.1 HCVcc-Cre infection, luciferase reporter, 44 h. Potency, µM (doses to about 41.8 µM), for the others: top-dose activity change, negative = inhibition, actives largely listed as inhibitors. 340,000 tested, 3.4% active; further: potency means the concentration at half of the fitted maximal effect
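Reporter virus HCVcc-Cre (~0.5 moi) infects cells exposed to compound; seeding density 1,000 cells/well with 4 h settling beforehand. Luminescence, 15 sec read, taken 44 h post-infection following a 15 min RT substrate incubation.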
* hit, by the source's call; u = inconclusive; x = no result given; [ ] = dose if it differs, or a comment. Unless noted, the call rests on the fitted dose curve; in most records, active means well fitted inhibition curve with a large enough effect; inconclusive means small, poorly fitted or top-dose-only effect, or another doubt; inactive means no such curve, though single readings can be large or run the other way. On the % scale 0 is the no-effect control and ±100 the full control effect.

SMILES | Pf growth 96h | Lassa entry inh | Pf growth 48h | HCMV inh | MARV entry inh | HCV inhibitor
C/C=C(\C)C(=O)N1CCC(C(=O)c2ccccc2)CC1 | 20% | 9%[46.1 µM] | -9%[0.00184 µM] | x | 6%[46.1 µM] | 9%
Cc1nn(C)c(C(=O)NNC(=S)NC2CCCCC2)c1Br | 5.2µM* | x | 82% | -39 | x | 11%
Cc1[nH]c2ccccc2c(=O)c1SC(F)(F)C(F)C(F)(F)F (stereo not drawn) | 3.3µM* | -1% | 0.83µM* | 87 | 21% | -7%
O=C(CCC(=O)Nc1cc(C(F)(F)F)ccc1Cl)N/N=C\c1cc([N+](=O)[O-])ccc1O | 266% | u | 13µM* | 23 | u | -2%
CCCCN(CC)CCCNC(=O)CS(=O)(=O)Cc1nc(-c2ccc(C)cc2)oc1C | x | u | x | u | -1%[46.1 µM] | x
COC(=O)C1=CN(Cc2ccc(F)cc2)C=C(C(=O)OC)C1c1cc(OC)c(OC)c(OC)c1 | -28% | x | 1.3µM* | 55 | x | -7%
COC(=O)[C@H](CC(C)C)NS(=O)(=O)c1ccccc1 | u | x | -17% | -15 | x | 10%
O=C(NNc1nc(N2CCOCC2)nc(N2CCOCC2)n1)c1ccccc1 | x | -1% | x | 0 | -22% | 21%
COc1ccc(Cl)cc1NC(=O)CSc1ccc2nnc(CCNS(=O)(=O)c3ccccc3)n2n1 | x | -10%[46.1 µM] | x | 2 | x | x
COc1cc(OC)c(NC(=O)NNC(=O)C(=O)NC2CC2)cc1Cl | x | x | x | 0 | x | x
CC(C)(C)OC(=O)N[C@H]1C=C[C@@H](CC(=O)OCC(F)(F)F)C1 | x | x | x | 28 | x | x
O=C(NCc1cccnc1)c1cc(C2CCCN(S(=O)(=O)c3ccccc3)C2)on1 (stereo not drawn) | x | x | x | -19 | x | x
Cc1c(CNC(C)CCc2ccccc2)c(C(=O)O)c(C)n1Cc1ccc(F)cc1Cl (stereo not drawn) | x | -10%[46.1 µM] | x | 103 | u | x
COc1ccccc1C=NN=C(NN=Cc1ccccc1OC)NN=Cc1ccccc1OC | x | 13µM* | x | 26 | u | 13µM*
CCN(CC)S(=O)(=O)c1ccc2oc(Nc3ccc(OC)cc3)nc2c1 | u | -21% | u | -38 | -17% | u
CCN(CC)S(=O)(=O)c1ccc(C(C)NCC(=O)Nc2ccccc2C(=O)NC2CC2)cc1 (stereo not drawn) | u | 0% | 10µM* | -25 | u | u
CCOc1ccc(-c2cc(C(=O)N3CCC(C)CC3)c3ccccc3n2)cc1 | x | 30% | x | 27 | 16% | u
O=C(CN1C(=O)COc2ccccc21)NCCCN1CCN(Cc2ccccc2)CC1 | 0.37µM* | 3% | 10% | x | u | 0%
COc1ccc(-c2nn(-c3ccccc3)cc2/C=N/NC(N)=S)cc1OC | 15µM* | u | 12µM* | -4 | u | 11µM*
CCCCSc1nnc(CNC(=O)C23CC4CC(CC(C4)C2)C3)n1Cc1ccccc1 | u | -30% | 13µM* | 29 | u | u
CCCCn1c(CNC(=O)C23CC4CC(CC(C4)C2)C3)nnc1SC(C)CC (stereo not drawn) | u | u | 10µM* | -20 | u | 3%
CC(=O)Nc1cccc(C(=O)/C=C/c2ccc(N(C)C)cc2)c1 | 105% | -10% | 118% | 30 | 4% | 7%
Cc1cc(C)cc(OC(C)C(=O)Nc2nonc2-c2ccc(Br)cc2)c1 (stereo not drawn) | x | 11%[46.1 µM] | x | -62* | -3%[46.1 µM] | x
COc1ccc2sc(N(CCCN(C)C)C(=O)c3ccc(C(=O)c4ccccc4)cc3)nc2c1 | u | u | 13µM* | -3 | u | u
CC(=O)OCC(=O)[C@@]1(OC(C)=O)[C@@H](C)C[C@H]2[C@@H]3C[C@H](F)C4=CC(=O)C=C[C@]4(C)[C@@]3(F)[C@@H](O)C[C@@]21C | u | -13% | u | 41 | 22% | 0%[8.37 µM]
COc1ccccc1NC(=O)C(=O)Nc1ccc2c(c1)N(C(=O)C1CC1)CCC2 | 11% | u | 10% | 18 | -17% | -4%
O=C(Nc1ccncc1)c1cn(-c2ccccc2)nc1-c1cccs1 | 2.9µM* | -8% | x | -5 | u | u
O=C(CSc1nc2c([nH]c3ccccc32)c(=O)n1-c1ccc(F)cc1)NCC1CCCO1 (stereo not drawn) | x | u | x | -17 | x | x
